{
  "source": "PubChem BioAssay AID2018",
  "about": "(Sanford-Burnham Center for Chemical Genomics, 2009)",
  "note": "In all, about 1,200 compounds went through this assay and about 600 (50%) were called active. Rule as the data show it: active = inhibition above about 42%; inactive = the rest. The set was probably picked from earlier hits. The list shows a part of the results. Results with a measured potency or affinity are listed apart.",
  "data": [
    {"target": "SUMO-conjugating enzyme UBC9 (Homo sapiens) (UniProt P63279)", "sequence (P63279 whole entry, looked up)": "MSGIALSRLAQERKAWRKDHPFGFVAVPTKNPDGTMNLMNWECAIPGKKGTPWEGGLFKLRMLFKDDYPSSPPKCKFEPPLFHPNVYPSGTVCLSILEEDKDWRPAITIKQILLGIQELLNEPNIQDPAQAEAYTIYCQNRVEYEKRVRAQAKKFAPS", "experiment": "blockers of UBC9-mediated SUMO conjugation – biochemical, AlphaScreen, SUMOylation inhibitor project, confirmation (AID 2018)", "conditions": "AlphaScreen in vitro SUMOylation assay; at 35 µM; hits give high values", "values": [
      {"smiles": "COc1ccc(CNC(=O)c2c(N)n(CCCN3CCOCC3)c3nc4ccccc4nc23)cc1", "inhibition": "3.3% (inactive)"},
      {"smiles": "O=C(CC1Nc2cccc3cccc(c23)NC1=O)Nc1ccccc1", "note": "(stereo not given)", "inhibition": "30.7% (inactive)"},
      {"smiles": "C=CCn1c(SCC(=O)N2N=C(c3ccco3)CC2c2ccco2)nnc1-c1ccncc1", "note": "(stereo not given)", "inhibition": "3.2% (inactive)"},
      {"smiles": "COc1ccc(-c2nc3ccncc3[nH]2)cc1OC", "inhibition": "11.1% (inactive)"},
      {"smiles": "C/C(=C\\C(=O)c1ccccc1)Nc1ccc(O)cc1", "inhibition": "18.7% (inactive)"},
      {"smiles": "Cn1c(C(=O)NCC2CCCO2)cc2c(=O)n3ccccc3nc21", "note": "(stereo not given)", "inhibition": "-2.8% (inactive)"},
      {"smiles": "CCc1cc2c(=O)nc3n(c2s1)Cc1ccccc1/C3=C(/O)c1cccc([N+](=O)[O-])c1", "inhibition": "16.9% (inactive)"},
      {"smiles": "CCC(NC(=O)Cc1c(C)c2c(cc(C)c3c(C)c(C)oc32)oc1=O)C(=O)O", "note": "(stereo not given)", "inhibition": "26.9% (inactive)"},
      {"smiles": "CC(=O)Nc1ccc(S(=O)(=O)Nc2cccn(Cc3ccc(C)cc3)c2=O)cc1", "inhibition": "1.7% (inactive)"},
      {"smiles": "CCCCn1c(NC(C)=O)c(C#N)c2nc3ccccc3nc21", "inhibition": "15.5% (inactive)"},
      {"smiles": "Cn1cc2ccc(N)cc2n1", "inhibition": "-18.5% (inactive)"},
      {"smiles": "O=C(NCc1ccccc1)Nc1cccn(Cc2ccccc2)c1=O", "inhibition": "3.6% (inactive)"},
      {"smiles": "Cc1oc2c(c(C)cc3oc(=O)c(CC(=O)NCC(=O)NCC(=O)O)c(C)c32)c1C", "inhibition": "-1.1% (inactive)"},
      {"smiles": "COc1ccc(NC(=S)Nc2cccc3ccccc23)cc1OC", "inhibition": "10.7% (inactive)"},
      {"smiles": "Nc1ccc2nn(-c3cccc4ccccc34)nc2c1", "inhibition": "43.5% (active)"},
      {"smiles": "COCCN(CCOC)c1nc(N)c2c(N)nc3c(c2c1C#N)CC(=O)N3Cc1ccc(Cl)cc1", "inhibition": "11.2% (inactive)"},
      {"smiles": "O=C(Nc1cccc2ccccc12)N1CCc2ccccc2C1", "inhibition": "13.1% (inactive)"},
      {"smiles": "O=c1cc2c(=O)oc3cc(O)c(O)oc3c2c(O)c1O", "inhibition": "89.8% (active)"},
      {"smiles": "CCCCn1c(=O)[nH]c2nc3cc(N)ccc3nc2c1=O", "inhibition": "9.9% (inactive)"},
      {"smiles": "O=C(COc1ccc2oc(-c3ccco3)cc(=O)c2c1)N1CCCCC1", "inhibition": "-2.7% (inactive)"},
      {"smiles": "CCc1ccc(OCC(=O)N/N=C2\\CC(=O)c3ccccc32)cc1", "inhibition": "100% (active)"},
      {"smiles": "C=CCNC(=O)c1c(N)n(-c2cccc(S(N)(=O)=O)c2)c2nc3ccccc3nc12", "inhibition": "2% (inactive)"},
      {"smiles": "CCOC(=O)c1c(NC(=O)c2ccco2)n(C2CCCCC2)c2nc3ccccc3nc12", "inhibition": "63.5% (active)"},
      {"smiles": "COCCn1c(N)c(C(=O)NCC2CCCO2)c2nc3ccccc3nc21", "note": "(stereo not given)", "inhibition": "42.3% (active)"},
      {"smiles": "COc1ccc2c(c1)CC/C(=C\\C=C\\c1ccccc1)C2=O", "inhibition": "31.7% (inactive)"},
      {"smiles": "Cc1ccc2[nH]c3c(c2c1)CN(C(=O)CN1CCCc2ccccc21)CC3", "inhibition": "41% (inactive)"},
      {"smiles": "Nc1c(C(=O)Nc2ccc(F)cc2)sc2nc(-c3ccco3)ccc12", "inhibition": "35.1% (inactive)"},
      {"smiles": "CCOCCCNC1=C(Cl)C(=O)c2ccccc2C1=O", "inhibition": "90.1% (active)"},
      {"smiles": "COc1ccc(-c2cc(-c3ccccc3)n3ncnc3n2)cc1", "inhibition": "5.5% (inactive)"},
      {"smiles": "COCCNC(=O)c1c(N)n(CCCn2ccnc2)c2nc3ccccc3nc12", "inhibition": "5.2% (inactive)"},
      {"smiles": "N#CC1=C(SCC(=O)NC23CC4CC(CC(C4)C2)C3)NC(=O)C(C#N)C12CCCCC2", "note": "(stereo not given)", "inhibition": "-21.2% (inactive)"},
      {"smiles": "CC1(C)CC(=O)C2=C(C1)Nc1[nH]c(=S)[nH]c(=O)c1C2c1ccccc1", "note": "(stereo not given)", "inhibition": "12.7% (inactive)"},
      {"smiles": "C/C(=N\\NC(=O)c1cc(O)ccc1O)c1cccc(NC(=O)c2ccc(Cl)cc2)c1", "inhibition": "94.8% (active)"},
      {"smiles": "Cc1cc(C)c(S(=O)(=O)/N=C2/C=C(SCC(=O)O)C(=O)c3ccccc32)cc1C", "inhibition": "95.8% (active)"},
      {"smiles": "CCN(c1ccccc1)S(=O)(=O)c1ccc(Cl)c(NC(=O)COC(=O)c2cc(O)c3ccccc3c2O)c1", "inhibition": "73% (active)"},
      {"smiles": "Cc1ccc(F)c(NC(=S)Nc2cccc3ccccc23)c1", "inhibition": "10.1% (inactive)"},
      {"smiles": "COC(=O)/C(=C\\Nc1ccc(Cl)cc1Cl)NC(=O)c1ccc(OC)cc1", "inhibition": "22.8% (inactive)"},
      {"smiles": "CCN(CC)Cc1c(O)ccc2c(=O)c(Oc3ccccc3OC)coc12", "inhibition": "3.9% (inactive)"},
      {"smiles": "O=c1c2cc(N3CCOCC3)ccc2[nH]c(=S)n1Cc1ccccn1", "inhibition": "2.9% (inactive)"},
      {"smiles": "COc1cc(/C=C2/C(=O)N(c3ccc([N+](=O)[O-])cc3)N=C2N2CCOCC2)ccc1O", "inhibition": "68.6% (active)"},
      {"smiles": "O=C(Nc1ccccc1)Oc1ccc[nH]c1=O", "inhibition": "10.3% (inactive)"},
      {"smiles": "CC(C)C(=O)Nc1cccc(C(=O)NCc2ccc3c(c2)OCO3)c1", "inhibition": "13.6% (inactive)"},
      {"smiles": "CCOC(=O)C1CCN(C2=C(NS(=O)(=O)c3ccc(Br)cc3)C(=O)c3ccccc3C2=O)CC1", "inhibition": "91.9% (active)"},
      {"smiles": "Cc1cccc(N(C)C(=O)c2cc3c(=O)[nH]c4ccc(C)cc4c3s2)c1", "inhibition": "37.8% (inactive)"},
      {"smiles": "NC(=O)c1sc2nc(-c3ccco3)ccc2c1N", "inhibition": "20% (inactive)"},
      {"smiles": "CN(C)c1cc(Nc2cccc(O)c2)c([N+](=O)[O-])c2nonc12", "inhibition": "43.3% (active)"},
      {"smiles": "O=C(NCc1ccccc1)Nc1cccn(Cc2ccccc2F)c1=O", "inhibition": "-5% (inactive)"},
      {"smiles": "O=C1C(NS(=O)(=O)c2cccs2)=C(N2CCN(c3cccc(C(F)(F)F)c3)CC2)C(=O)c2ccccc21", "inhibition": "88.2% (active)"},
      {"smiles": "O=C(/C=C/c1ccco1)NC(=S)NNC(=O)c1ccco1", "inhibition": "-483% (inactive)"},
      {"smiles": "Fc1cccc(NC(=S)Nc2cccc3ccccc23)c1", "inhibition": "24.1% (inactive)"},
      {"smiles": "Cc1ccc(NC(=O)Nc2ccno2)cc1", "inhibition": "-5.1% (inactive)"},
      {"smiles": "C=CCn1c(N)c(C(=O)Nc2cccc(C)c2)c2nc3ccccc3nc21", "inhibition": "8.9% (inactive)"},
      {"smiles": "[O-]/C(=C(\\C(=S)Nc1cccc2ccccc12)[n+]1cccc(CO)c1)c1ccc(Cl)s1", "inhibition": "31.7% (inactive)"},
      {"smiles": "Nc1c(C(=O)Nc2ccccc2)sc2nc(-c3ccco3)ccc12", "inhibition": "-10.2% (inactive)"},
      {"smiles": "Cc1ccc(-n2cccn2)c([C@@H]2C[C@H]3CN(C)C(=O)[C@]34CCCN24)c1", "inhibition": "8.1% (inactive)"},
      {"smiles": "CCN(CC)S(=O)(=O)c1ccc(C)c(NC(=O)CSc2ncc(C(F)(F)F)cc2Cl)c1", "inhibition": "11.7% (inactive)"},
      {"smiles": "COc1ccc(C(N)c2nccc3cc(OC)c(OC)cc23)cc1OC", "note": "(stereo not given)", "inhibition": "22.1% (inactive)"},
      {"smiles": "COc1ccccc1Oc1c(C)oc2c(CN3CCN(C)CC3)c(O)ccc2c1=O", "inhibition": "7% (inactive)"},
      {"smiles": "Cc1ccc(NC(=O)CCC(=O)OCC(=O)c2ccc(-c3ccccc3)cc2)cc1", "inhibition": "22.2% (inactive)"},
      {"smiles": "Oc1cccc(C=Nc2cccc3ccccc23)c1O", "inhibition": "59% (active)"},
      {"smiles": "COc1ccc(CN2C(=O)Cc3c2nc(N)c2c(N)nc(N4CCOCC4)c(C#N)c32)cc1", "inhibition": "11% (inactive)"},
      {"smiles": "O=C(O)c1ccc(N2N=C(c3ccccc3)CC2c2ccccc2)cc1", "note": "(stereo not given)", "inhibition": "-14.9% (inactive)"},
      {"smiles": "N#CC(c1nc2ccccc2nc1N1CCCC1)S(=O)(=O)c1ccccc1", "note": "(stereo not given)", "inhibition": "66.7% (active)"},
      {"smiles": "CCOC(=O)N1CCc2c(sc3c2c(=O)n(Cc2ccccc2)c(=O)n3CC(=O)NCCOC)C1", "inhibition": "15.2% (inactive)"},
      {"smiles": "CC1(C)Nc2ccc(O)cc2-c2c1ssc2=S", "inhibition": "59.8% (active)"}
    ]}
  ]
}
